# TrxR1 substrate: qHTS Assay for Substrates of Mammalian Selenoprotein Thioredoxin Reductase 1 (TrxR1): qHTS | purified TrxR1 substrate turnover, NADPH consumption readout | Thioredoxin reductase 1, cytoplasmic (Rattus norvegicus), O89049 | Potency, µM (highest dose often 114 µM), for the others: at the top dose activity change, negative = substrate turnover | 390,000 compounds, 0.01% hits; further: potency means the concentration at half of the fitted maximal effect; nearly all actives have a fitted effect of over 50% in size
# Target sequence (O89049 whole entry, looked up): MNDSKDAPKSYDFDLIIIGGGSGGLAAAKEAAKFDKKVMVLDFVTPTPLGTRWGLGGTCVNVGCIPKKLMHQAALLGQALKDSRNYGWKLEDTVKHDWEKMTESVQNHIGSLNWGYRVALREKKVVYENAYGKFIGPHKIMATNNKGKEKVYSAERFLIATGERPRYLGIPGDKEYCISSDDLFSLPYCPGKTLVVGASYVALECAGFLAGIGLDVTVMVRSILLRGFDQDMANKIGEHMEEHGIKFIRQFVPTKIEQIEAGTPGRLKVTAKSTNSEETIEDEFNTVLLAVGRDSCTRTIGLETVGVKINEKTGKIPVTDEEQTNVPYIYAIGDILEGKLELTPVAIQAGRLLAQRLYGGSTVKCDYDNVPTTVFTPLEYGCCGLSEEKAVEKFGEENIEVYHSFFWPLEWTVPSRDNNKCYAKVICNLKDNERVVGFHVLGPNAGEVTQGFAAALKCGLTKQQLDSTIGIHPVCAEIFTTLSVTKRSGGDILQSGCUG
#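 Rat TrxR1, dispensed at 90 nM, was prereduced with 400 uM NADPH (final) for 5 min at ~22 deg C, then incubated with compound 15 min before 400 uM selenite. A first-read NADPH fluorescence drop versus no-compound background flagged substrates.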
# Gal4-VP16 FLuc: VP16 counterscreen qHTS for inhibitors of ROR gamma transcriptional activity; AID 2546, 2010; Potency, µM (highest dose often 53.6 µM), without a hit: at the top dose activity, negative = inhibition, actives largely listed as inhibitors; 310,000 compounds, 3.5% hits; Drosophila S2 Gal4-VP16 UAS-luciferase, luminescence, 20 h;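 further: Gal4-VP16 expression switched on by copper sulfate through the metallothionein promoter; potency means the concentration at half of the fitted maximal effect; nearly all actives have a fitted effect of over 50% in size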
# Coupling enz: qHTS Assay for Inhibitors of Fructose-1,6-bisphosphate Aldolase from Giardia Lamblia: Coupling assay counterscreen; coupling enzyme system counterscreen, AmpLite Red fluorescence; activity change, negative = inhibition, % at 58.2 µM, hits read low; 290,000 compounds, 0.67% hits; in the data active means activity change below about -30%
#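 Counterscreen of the coupled detection system alone, without aldolase: glyceraldehyde-3-phosphate coupling enzymes plus AmpLite Red readout. Compounds at 57.5 uM final, 10 min RT preincubation, 20 min RT reaction, fluorescence 525/598 nm.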
# RORgamma inh: qHTS for inhibitors of ROR gamma transcriptional activity | Nuclear receptor ROR-gamma (Mus musculus), P51450 | Drosophila S2 Gal4-RORgamma UAS-luciferase reporter, 20 h | Potency, µM (titrated, usually from 53.6 µM), for inactives: top-dose activity change, negative = inhibition, actives largely listed as inhibitors | 310,000 compounds, 5.4% hits | AID 2551, 2010; further: potency means the concentration at half of the fitted maximal effect; nearly all actives have a fitted effect of over 60% in size
#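 Read-out: Photinus luciferase luminescence; inhibitors lower reporter signal. Insect Schneider cells with Gal4-ROR gamma fusion under metallothionein promoter, UAS reporter; 700 uM final copper sulfate induction, 20 hr, ambient temperature.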
# GALK inh: qHTS Assay for Inhibitors of Human Galactokinase (GALK) | Purified GALK, Kinase-Glo residual ATP luminescence | Potency, µM (doses to about 57.5 µM), for inactives: at the highest dose activity change, negative = inhibition, actives largely listed as inhibitors | 270,000 compounds, 0.007% hits | AID 1868, 2009 | P51570; further: potency means the concentration at half of the fitted maximal effect
#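 Human GALK (5 nM) with 35 uM ATP and 100 uM galactose in 20 mM HEPES pH 8.0, 5 mM MgCl2, 60 mM NaCl, 1 mM DTT, 0.01% BSA. After 1 h at room temperature, leftover ATP was read by Kinase-Glo Plus luminescence.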
# TrxR1 inh: qHTS Assay for Inhibitors of Mammalian Selenoprotein Thioredoxin Reductase 1 (TrxR1): qHTS | 390,000 compounds, 1% hits | recombinant rTrxR1, NADPH fluorescence consumption, selenite substrate | Potency, µM (titrated, usually from 114 µM), inactives show top-dose activity change, negative = inhibition, actives largely listed as inhibitors | AID 588453, 2011; further: potency means the concentration at half of the fitted maximal effect; nearly all actives have a fitted effect of over 65% in size
#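 Rat TrxR1 (90 nM in the dispensed reagent) was pre-reduced with 400 uM NADPH for 5 min at room temperature, then incubated with compound for 15 min. After 400 uM selenite was added, NADPH fluorescence (Ex 340/Em 450 nm) was followed for 8 min.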
# Numbers without * were called inactive; ? = inconclusive; · = no result shown; [ ] = another dose, or the depositor's remark. Sampled rows, rich in hits. Any-hit rate of the full collection: about 5.9%. Unless noted, the call rests on the fitted dose curve; in most records, active means well fitted curve in the direction sought with a large enough effect; inconclusive means small, poorly fitted or top-dose-only effect, or another doubt; inactive means no such curve, though single readings can be large; an effect the other way counts as inactive or inconclusive. On the % scale 0 is the no-effect control and ±100 the full control effect.
SMILES,TrxR1 substrate,Gal4-VP16 FLuc,Coupling enz,RORgamma inh,GALK inh,TrxR1 inh
COc1ccc(C(=O)NNc2ncnc3c2cnn3-c2ccc(C)c(Cl)c2)cc1,-16.8%[57.1 µM],·,·,·,·,-16.3%[57.1 µM]
Oc1ccccc1N=Nc1nc(-c2ccccc2)c(-c2ccccc2)[nH]1,-13.4%,3.98µM*,-1.4,3.98µM*,0.2%,-7.7%
O=C(NC(=S)Nc1ccc(S(=O)(=O)Nc2nccs2)cc1)c1ccccc1,-14.2%,-20.3%,5.4,-1.5%,0.8%,39.8µM*
Nc1ccc(-c2nc3ccc(N)cc3o2)cc1,846.3%,11.2µM*,0.2,?,2.6%,79.4µM*
Cc1ccc(NC(=O)CSc2ccc3nnc(CCNS(=O)(=O)c4ccccc4)n3n2)cc1Cl,3.6%,·,·,·,·,11.0%
CC(c1ccon1)N(C)C(=O)c1ccc(OC2CCN(C(=O)C3CC3)CC2)cc1 (stereo not given),-3.0%,-1.3%,-1.2,?,-1.7%,-5.9%[57.1 µM]
O=C(NC(=S)Nc1cccc([N+](=O)[O-])c1)C1CCCCC1,5.4%,?,·,10µM*,-1.1%,-3.1%
Clc1ccc(C2=NNC(=NCC3CCCO3)SC2)cc1 (stereo not given),1.2%,?,1.5,?,-2.7%,3.2%
CCOC(=O)c1ccc(NC(=O)CC2SC(=NC)N(C)C2=O)cc1 (stereo not given),1.0%,9.9%,-1.1,4.0%,-0.4%,7.7%
CC(=O)NC(c1ccc(Cl)cc1Cl)c1ccc2cccnc2c1O (stereo not given),-0.1%,1.78µM*,-5.6,2µM*,-0.7%,5.0%
C(#Cc1ccccc1)C[N+]1(CC#Cc2cccc3ccccc23)CCCC1,11.7%,15.8µM*,-10.1,-1.2%,2.1%,-2.6%
COc1ccc2oc(=N)c(C(=O)Nc3cccc(C)c3C)cc2c1,0.7%[57.1 µM],-28.3%,-0.7,3.16µM*,·,-4.6%[57.1 µM]
CCCCCCCCCCCCCC(=O)OCC(COP(=O)([O-])OCC[N+](C)(C)C)OC(=O)CCCCCCCCCCCCC (stereo not given),·,-12.3%,·,10.5%,·,·
Cc1cccc(-n2c(=S)[nH]c3sc4c(c3c2=O)CCc2ccccc2-4)c1,-4.1%[57.1 µM],1.41µM*,0.9,0.355µM*,-1.1%,?
CC1=NN(C(=O)Cc2ccc([N+](=O)[O-])cc2)C(O)(c2ccccc2)C1 (stereo not given),-7.7%,12.6µM*,3.8,8.91µM*,-0.7%,5.6%
COc1cccc(CNC(=O)CCCCCn2c(=S)[nH]c3ccc(N4CCOCC4)cc3c2=O)c1,·,-18.1%,-22.5,-12.7%,-0.3%,·
CC(=O)NC1=NN(C(C)=O)C2(CCCC2)S1,4.1%[57.1 µM],-16.7%,-0.4,-11.0%,9.2%,18.7%
Cc1ccc([N+](=O)[O-])cc1N=Nc1c(C)[nH]n(C(N)=S)c1=O,0.9%,10µM*,1.9,7.08µM*,0.9%,10.0%
c1ccc(-c2csc3ncnc(N4CCc5ccccc5C4)c23)cc1,6.7%,12.6µM*,-2.3,?,2.0%,7.6%
CC1CC2(CCCC2)Nc2ccc(F)cc21 (stereo not given),-5.5%,-10.3%,-1.7,0.2%,1.4%,0.8%
CC1CCC2(CC1)C(Nc1cccc(Cl)c1)=NC(=S)N2CC#N (stereo not given),-12.1%,3.16µM*,-5.4,3.55µM*,-2.0%,-20.6%
Cc1c(N2C(=O)CSC2c2ccco2)c(=O)n(-c2ccccc2)n1C (stereo not given),3.7%[57.1 µM],0.9%,5.4,-13.1%,11.1%,4.0%[57.1 µM]
CN(C)c1ccc(/C=N/NC(=S)NCc2ccccc2)cc1,9.8%[57.1 µM],2.82µM*,-1.5,0.447µM*,·,-28.4%
O=C(Nc1ccon1)c1ccc(S(=O)(=O)N2CCOCC2)cc1,-15.6%,-1.3%,-0.3,21.9%,-1.0%,-15.9%
Cc1cccc(C)c1NC(=O)c1c(-c2ccccc2)noc1C,-5.3%,10.0%,3.8,10µM*,0.8%,4.8%
SMILES,TrxR1 substrate,Gal4-VP16 FLuc,Coupling enz,RORgamma inh,GALK inh,TrxR1 inh
Cc1cnnc2ccc3c(no[n+]3[O-])c12,-5.5%,2.8%,-5.6,-14.4%,1.6%,-3.1%
Cc1ccc(/C=N/Nc2nc(C)cc(C)n2)cc1,-2.5%[57.1 µM],0.9%,0.8,10µM*,0.0%,13.1%[57.1 µM]
CCC(C)NC(=O)CSc1nc2ccccc2c(=O)n1Cc1ccc(OC)cc1 (stereo not given),2.4%,10µM*,-6.0,8.4%,4.7%,10.8%
Cc1c(OCC(=O)NC(Cc2ccc(Cl)cc2)C(=O)O)ccc2c1oc(=O)c1ccccc12 (stereo not given),154.9%,-0.5%,10.8,-7.2%,·,-0.8%
Cc1c(C(C)NC(=O)c2cc(COc3cccc4cnccc34)on2)cnn1C (stereo not given),62.3%,12.6µM*,-0.3,-27.0%,9.6%,10.0%
O=C(CSc1nc(-c2ccco2)cc(C(F)(F)F)n1)Nc1ccc(C(=O)N2CCCCC2)cc1,-11.2%,4.47µM*,1.4,?,0.7%,-11.5%
CCOC(=O)C1C(=O)C(C(=O)OCC)C(c2cccnc2)NC1c1cccnc1 (stereo not given),22.3%[57.1 µM],2.3%,1.4,-7.1%,0.7%,3.16µM*
O=C(Nc1nc2c(s1)COc1ccccc1-2)c1cccs1,8.4%[57.1 µM],5.1%,0.1,?,0.5%,-3.6%[57.1 µM]
CC(C)(C)NC(=O)[C@]1(C)CCC[C@@]2(C)C3CC[C@@]4(C)C[C@]3(CCC21)CC4=O (stereo not given in full),7.6%[57.1 µM],·,·,·,·,24.7%[57.1 µM]
Cc1nnc(NC(=O)CSc2ccccc2N)s1,-6.4%,-5.6%,0.8,-10.0%,-4.7%,2.7%
COCCNC(=S)NNc1ccc(Cl)c(C(=O)O)c1,-7.8%,0.9%,-1.5,-7.3%,7.5%,-10.4%
COc1ccc(-c2nsc3c(N4CCCCC4C)ncnc23)cc1 (stereo not given),3.0%[57.1 µM],?,0.3,0.282µM*,4.6%,7.1%[57.1 µM]
O=C(/C=C/c1ccco1)N1CCN(S(=O)(=O)c2cccc([N+](=O)[O-])c2)CC1,-3.6%,·,·,·,·,-29.4%
O=C(COc1ccccc1)NNC(=O)c1ccc(Cl)cc1,-2.6%,·,·,·,·,9.3%
C#CC(=O)N(c1ccc(OC)cc1OC)C(C(=O)NC1CCCC1)c1cccs1 (stereo not given),15.7%[57.1 µM],7.94µM*,2.3,6.31µM*,1.4%,?
Oc1cccc2ccc(/C=C/c3cccs3)nc12,-2.9%,?,-9.5,12.6µM*,2.3%,-5.9%
Cc1ccc(NC(=O)COC(=O)/C=C/c2ccc(Br)o2)cc1S(=O)(=O)N(C)C,-1.5%,2.7%,-0.2,?,-1.1%,50.1µM*
CCCNC(=S)NCc1ccc(Cl)cc1,-12.7%,-72.5%,6.0,10µM*,0.3%,-9.1%
